PubChem BioAssay (NCI)
About 83,000 compounds went through this panel and 20% of them were active in at least one assay; those are over-represented in the sample as a whole.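 Plates (96-well) were seeded with cells, treated with compound at one concentration, and incubated for 48 hours before percent growth was determined.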 The source made the active and inactive calls. The calls were made as follows: active = growth percent below 10; inactive = the rest.

Key:
Test in all cases: NCI-60 one-dose screen, 48 h (100 = growth as untreated, 0 = no growth, -100 = all killed)
[1] = test system: DU-145 prostate; conditions: 10 µM unless noted
[2] = test system: K-562 leukemia; conditions: 10 µM unless noted
[3] = test system: MALME-3M melanoma; conditions: 10 µM unless noted
[4] = test system: MDA-MB-231 breast; conditions: 10 µM unless noted
[5] = test system: RXF 393 renal; conditions: 10 µM unless noted
[6] = test system: SF-268 CNS; conditions: 10 µM unless noted
[7] = test system: SF-295 CNS; conditions: 10 µM unless noted
[8] = test system: UACC-257 melanoma; conditions: 10 µM unless noted
[9] = test system: M14 melanoma; conditions: 10 µM unless noted
[10] = test system: HCT-15 colon; conditions: 10 µM unless noted
[11] = test system: HT29 colon; conditions: 10 µM unless noted
[12] = test system: SNB-75 CNS; conditions: 10 µM unless noted
[13] = test system: SNB-19 CNS; conditions: 10 µM unless noted
[14] = test system: U251 CNS; conditions: 10 µM unless noted
[15] = test system: PC-3 prostate; conditions: 10 µM unless noted
[16] = test system: SK-MEL-5 melanoma; conditions: 10 µM unless noted
[17] = test system: UACC-62 melanoma; conditions: 10 µM unless noted
[18] = test system: LOX IMVI melanoma; conditions: 10 µM
[19] = test system: SK-MEL-28 melanoma; conditions: 10 µM unless noted
[20] = test system: SF-539 CNS; conditions: 10 µM unless noted

Measured: growth

O=C(c1ccccc1)C(Br)[N+](=O)[O-] (centres undefined)
inactive: [1] 105% | [2] 25.8% | [3] 54.4% | [4] 93.2% | [5] 117% | [6] 102% | [7] 101% | [8] 79% | [9] 84.3% | [10] 78.1% | [11] 90.5% | [12] 86.3% | [13] 102% | [14] 84.2% | [15] 89.4% | [16] 102% | [17] 89.8% | [18] 80.5% | [19] 106%

O=C(O)c1ccc2c(c1)C(=O)c1ccccc1C2=O
inactive: [1] 98.5% | [2] 88.7% | [3] 102% | [4] 94.1% | [5] 110% | [6] 98.3% | [7] 100% | [20] 97.7% | [9] 101% | [10] 106% | [11] 108% | [12] 91.6% | [13] 104% | [14] 98.9% | [15] 96.5% | [16] 97.5% | [17] 94.9% | [18] 96.1% | [19] 111%

CN1CSC(=S)N(Cc2ccccc2)C1
inactive: [1] 110% | [2] 49.9% | [3] 99.3% | [4] 90.7% | [5] 83.1% | [6] 105% | [7] 106% | [8] 84.3% | [9] 92% | [10] 84.8% | [11] 24.9% | [12] 98.1% | [13] 95.5% | [14] 100% | [15] 95.4% | [16] 96.8% | [17] 85.8% | [18] 11.3% | [19] 120%

CN(C)c1ccc(/C=C/c2nccc3ccccc23)cc1
inactive: [1] 101% | [2] 92.8% | [3] 110% | [4] 51.3% | [5] 102% | [6] 97.2% | [7] 79.1% | [20] 99% | [9] 88.8% | [10] 66.4% | [11] 98.6% | [12] 98.8% | [13] 79.4% | [15] 83.4% | [16] 86.7% | [17] 60.9% | [18] 87.8% | [19] 89.4%

CN=C(N)N/N=C(\C)c1ccc2c(c1)Cc1ccccc1-2
active: [1] -85.9% | [2] -81.5% | [3] -85% | [4] -67.5% | [5] -28.4% | [6] -44.2% | [7] -51.9% | [8] -70.3% | [9] -96.1% | [10] -81.4% | [13] -40% | [14] -82.2% | [15] -20.6% | [16] -100% | [17] -80.2% | [18] -83.9% | [19] -98.4%

OC(c1cc(C23CC4CC(CC(C4)C2)C3)nc2c(Cl)cc(Cl)cc12)C1CCCCN1 (centres undefined)
active: [1] -93.6% | [2] -67% | [3] -16.3% | [4] -62.2% | [5] -91.4% | [6] -86.9% | [20] -76.9% | [8] -69.1% | [9] -85.6% | [10] -65.7% | [11] -89.8% | [12] -82% | [13] -58.4% | [14] -88.5% | [15] -84.5% | [16] 9.05% | [17] -44.1% | [18] -51.2% | [19] -79.8%

Nc1nc(N)c2cc(Sc3cccc(C(F)(F)F)c3)ccc2n1
active: [2] 8.39%
inactive: [1] 28.6% | [3] 31.5% | [4] 45.3% | [5] 42.8% | [6] 29.5% | [20] 28.6% | [8] 27.4% | [9] 13.6% | [10] 24.3% | [11] 14.5% | [12] 42.7% | [13] 34.6% | [14] 19.2% | [15] 28.3% | [16] 21.4% | [17] 30.3% | [18] 17.4% | [19] 58.4%

Oc1c(Cl)cc(Cl)cc1C(c1cc(Cl)cc(Cl)c1O)C(Cl)(Cl)Cl
inactive: [1] 19.3% | [6] 11.6% | [13] 19.2% | [17] 11.8% | [19] 30.4%
active: [2] 9.05% | [3] -27% | [4] -25.1% | [5] -30.7% | [20] 4.37% | [8] -24.9% | [10] 2.87% | [11] 7.53% | [12] -7.64% | [14] 4.24% | [15] -7.63% | [16] -38.8% | [18] 0.701%

CC(C)Nc1ccc(Nc2ccc(NC(C)C)cc2)cc1
inactive: [1] 63.1% | [2] 24.6% | [3] 35.8% | [4] 33.3% | [5] 77.5% | [6] 63.5% | [7] 67.6% | [8] 23.7% | [9] 72% | [10] 92.9% | [11] 26.9% | [12] 79.7% | [13] 28.6% | [14] 16.9% | [15] 38.8% | [16] 33.2% | [17] 36.6% | [18] 39.9% | [19] 50.8%

NC(=S)Nc1ccc2c(c1)Cc1ccccc1-2
inactive: [1] 108% | [2] 82% | [3] 88.4% | [4] 69.5% | [5] 102% | [6] 90.5% | [7] 98.7% | [8] 69.9% | [9] 99.7% | [10] 95.7% | [11] 87.8% | [12] 73.8% | [13] 87.7% | [14] 83.7% | [15] 71% | [16] 88.9% | [17] 77.3% | [18] 91.4% | [19] 103%

Cc1oc2c(C)c3oc(=O)cc(C)c3cc2c1CCl
inactive: [1] 72.8% | [2] 59% | [3] 95.8% | [4] 81.7% | [5] 83.6% | [6] 75.9% | [7] 87% | [8] 88.9% | [9] 93.2% | [10] 91.8% | [13] 81.5% | [14] 82.9% | [15] 91% | [16] 77.6% | [17] 44.3% | [18] 56.6% | [19] 93.3%

O=S(=O)(O)c1cnccn1
inactive: [1] 110% | [2] 106% | [3] 108% | [4] 108% | [5] 114% | [6] 102% | [7] 101% | [20] 97.2% | [9] 100% | [10] 103% | [11] 94.7% | [12] 92.9% | [13] 104% | [14] 102% | [15] 82.6% | [16] 104% | [17] 99.4% | [18] 98% | [19] 107%

CC(C)c1ccc(Nc2n[nH]c(=S)s2)cc1
inactive: [1] 104% | [2] 95.5% | [3] 102% | [4] 89.1% | [5] 109% | [6] 107% | [7] 90.4% | [20] 104% | [9] 93.5% | [10] 99.8% | [11] 76.1% | [12] 92.3% | [13] 99.1% | [15] 93.6% | [16] 101% | [17] 99% | [18] 101% | [19] 112%

CCC1CCCCN1C(=S)N/N=C(\C)c1ccccn1 (centres undefined)
active: [3] -13.2% | [5] 0.202% | [6] 1.82% | [8] 0% | [9] 0.97% | [11] -19.5% | [14] 6.56% | [16] -61.5% | [17] -39.8% | [18] 6.45%
inactive: [1] 20.3% | [2] 12.3% | [4] 21.5% | [7] 13% | [10] 27.3% | [12] 16.1% | [13] 16.2% | [19] 28%

C/C(=N\NC(=S)N1CC2CCC(CC2)C1)c1ccccn1
active: [2] 3.3% | [3] -1.66% | [5] -7.47% | [20] 3.7% | [8] 5.97% | [9] -32.4% | [11] 6.46% | [14] 5.52% | [15] -4.47% | [16] -68.3% | [17] -36.7% | [18] 4.04%
inactive: [1] 19.4% | [4] 15.7% | [6] 15.5% | [10] 18.4% | [12] 33.8% | [13] 11.7% | [19] 37.9%

Cc1nc(Sc2nc3ccc([N+](=O)[O-])cc3s2)sc1C
inactive: [1] 31.1% | [6] 18.7% | [7] 82.1% | [8] 36.8% | [9] 11.5% | [11] 10.2% | [12] 53.1% | [13] 35.4% | [14] 27.2% | [15] 23% | [16] 41.1% | [19] 27.8%
active: [2] 3.13% | [3] -14.3% | [4] -15.6% | [5] -2.1% | [10] -21.2% | [17] -15.4% | [18] -46.4%

O=C1Nc2ccc(Br)cc2C1=O
inactive: [1] 99.5% | [2] 87.2% | [3] 102% | [4] 96.7% | [5] 119% | [6] 93.6% | [7] 99.1% | [20] 98.3% | [10] 100% | [11] 100% | [12] 92.7% | [13] 101% | [14] 98.5% | [15] 92.8% | [16] 101% | [17] 90.4% | [18] 87.4% | [19] 108%
